Laboratory results: PubChem BioAssay AID1159580 (chemical genetic matrix, 2015)
Values joined by “and” are separate entries in the source; they are usually repeats but may differ in a detail not shown here. Equal values may be shown once. Hit rate of the full screen: of about 5,500 compounds, about 2,000 (36%) were called active. About 18% were inconclusive and are not listed. Rule as the data show it: active = normalized growth mostly below about 0.91 (no sharp cut-off); inconclusive = no clear call, values can overlap the other calls; inactive = mostly above about 0.92. Some of the results follow.

Assay: chemical genetic growth profiling, strain panel (AID 1159580);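 also: tested at 20 µM; growth read once vehicle control cultures reached saturation at 30 °C; 1 = growth at the plate median or of vehicle wells; lower values mean less growth of the strain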
Conditions: S. cerevisiae deletion strains, growth OD
[1] = locus YBR229C, strain ROT2, stronger effect = lower value
[2] = locus YDL101C, strain DUN1, stronger effect = lower value
[3] = locus YEL061C, strain CIN8, stronger effect = lower value
[4] = locus YGR078C, strain PAC10, stronger effect = lower value
[5] = locus YHR030C, strain SLT2, stronger effect = lower value
[6] = locus YJR043C, strain POL32, stronger effect = lower value
[7] = locus YLR039C, strain RIC1, stronger effect = lower value
[8] = locus YMR263W, strain SAP30, stronger effect = lower value
[9] = locus YNL128W, strain TEP1, stronger effect = lower value
[10] = locus YNL153C, strain GIM3, stronger effect = lower value
[11] = locus YNL322C, strain KRE1, stronger effect = lower value
[12] = locus YPL055C, strain LGE1, stronger effect = lower value

Measured: normalized growth

CCOC(=O)NC(=O)c1cn(Cc2cccs2)c(=O)[nH]c1=O
inactive: locus YAL013W, strain DEP1, stronger effect = lower value 0.999 | [1] 1.02 | [2] 1 | locus YDR150W, strain NUM1, stronger effect = lower value 1.02 | [3] 0.996 | [4] 0.993 | locus YGR229C, strain SMI1, stronger effect = lower value 0.998 | [5] 1 | locus YHR087W, strain rtc3, stronger effect = lower value 1.01 | locus YJL187C, strain SWE1, stronger effect = lower value 1.01 | [6] 0.988 | locus YJR075W, strain HOC1, stronger effect = lower value 1.01 | [7] 1.01 | locus YLR058C, strain SHM2 (second series), stronger effect = lower value 1.01 | locus YLR085C, strain ARP6, stronger effect = lower value 1.03 | locus YLR262C, strain YPT6, stronger effect = lower value 0.999 | locus YML094W, strain GIM5, stronger effect = lower value 1.01 | locus YMR219W, strain ESC1, stronger effect = lower value 1.01 | [8] 1.01 | [9] 0.984 | [10] 0.983 | locus YNL298W, strain CLA4 (second series), stronger effect = lower value 1.02 | [11] 1 | locus YNR030W, strain Alg12, stronger effect = lower value 1.01 | locus YOL006C, strain TOP1, stronger effect = lower value 0.997 | [12] 1.06 | locus YPL241C, strain CIN2, stronger effect = lower value 1.02 | locus YPR135W, strain CTF4, stronger effect = lower value 0.96

CC(C)=CCCC1(C)C=Cc2c(O)c3c(c(CC=C(C)C)c2O1)OC12C(=CCCC1C(C)(C)O[C@@]2(C/C=C(\C)C(=O)O)C(=O)O)C3=O (stereo not given in full)
active: locus YAL026C, strain drs2, stronger effect = lower value 0.813 | locus YAL030W, strain snc1, stronger effect = lower value 0.915 | locus YBL061C, strain skt5, stronger effect = lower value 0.918 | locus YBR009C, strain hhf1, stronger effect = lower value 0.86 | locus YBR023C, strain chs3, stronger effect = lower value 0.844 | [1] 0.903 | locus YBR231C, strain swc5, stronger effect = lower value 0.861 | locus YCL011C, strain gbp2, stronger effect = lower value 0.887 | locus YCL029C, strain bik1, stronger effect = lower value 0.907 | locus YDL035C, strain GPR1, stronger effect = lower value 0.782 | locus YDL074C, strain BRE1, stronger effect = lower value 0.685 | [2] 0.834 | locus YDL192W, strain arf1, stronger effect = lower value 0.766 | locus YDR101C, strain arx1, stronger effect = lower value 0.869 | locus YDR137W, strain rgp1, stronger effect = lower value 0.498 | locus YDR159W, strain sac3, stronger effect = lower value 0.694 | locus YDR162C, strain NBP2, stronger effect = lower value 0.377 | locus YDR297W, strain sur2, stronger effect = lower value 0.861 | locus YDR318W, strain mcm21, stronger effect = lower value 0.81 | locus YDR335W, strain msn5, stronger effect = lower value 0.881 | locus YDR388W, stronger effect = lower value 0.884 | locus YDR392W, strain spt3, stronger effect = lower value 0.283 | locus YDR502C, strain sam2, stronger effect = lower value 0.864 | locus YEL003W, strain gim4, stronger effect = lower value 0.907 | [3] 0.89 | locus YER015W, strain faa2, stronger effect = lower value 0.84 | locus YER111C, strain swi4, stronger effect = lower value 0.91 | locus YER155C, strain BEM2 (second series), stronger effect = lower value 0.546 | locus YER155C, strain BEM2, stronger effect = lower value 0.879 | locus YER167W, strain BCK2, stronger effect = lower value 0.807 | locus YGL086W, strain mad1, stronger effect = lower value 0.851 | locus YGL173C, strain kem1, stronger effect = lower value 0.701 | locus YGL248W, strain PDE1, stronger effect = lower value 0.792 | locus YGL253W, strain hxk2, stronger effect = lower value 0.85 | [4] 0.753 | locus YGR135W, strain pre9, stronger effect = lower value 0.863 | locus YHR027C, strain rpn1, stronger effect = lower value 0.814 | locus YHR129C, strain ARP1, stronger effect = lower value 0.808 | locus YHR142W, strain chs7, stronger effect = lower value 0.702 | locus YIL066C, strain RNR3, stronger effect = lower value 0.804 | locus YJL095W, strain BCK1 (second series), stronger effect = lower value 0.609 | locus YJL164C, strain tpk1, stronger effect = lower value 0.86 | locus YJL166W, strain qcr8, stronger effect = lower value 0.851 | locus YJL187C, strain SWE1 (second series), stronger effect = lower value 0.789 | [6] 0.822 | locus YKL160W, strain elf1, stronger effect = lower value 0.896 | locus YKR001C, strain vps1, stronger effect = lower value 0.739 | locus YLR027C, strain aat2, stronger effect = lower value 0.911 | [7] 0.366 | locus YLR058C, strain SHM2, stronger effect = lower value 0.803 | locus YLR221C, strain rsa3, stronger effect = lower value 0.823 | locus YLR262C, strain YPT6 (second series), stronger effect = lower value 0.402 | locus YLR268W, strain sec22, stronger effect = lower value 0.772 | locus YLR320W, strain mms22, stronger effect = lower value 0.646 | locus YLR330W, strain CHS5, stronger effect = lower value 0.845 | locus YLR342W, strain FKS1 (second series), stronger effect = lower value 0.77 | locus YLR342W, strain FKS1, stronger effect = lower value 0.818 | locus YLR371W, strain rom2, stronger effect = lower value 0.738 | locus YLR418C, strain cdc73, stronger effect = lower value 0.509 | locus YML016C, strain PPZ1, stronger effect = lower value 0.907 | locus YML032C, strain rad52, stronger effect = lower value 0.828 | locus YMR058W, strain fet3, stronger effect = lower value 0.258 | locus YMR125W, strain sto1, stronger effect = lower value 0.848 | locus YMR205C, strain PFK2, stronger effect = lower value 0.812 | locus YMR223W, strain ubp8, stronger effect = lower value 0.825 | locus YMR231W, strain pep5, stronger effect = lower value 0.762 | locus YMR307W, strain GAS1, stronger effect = lower value 0.317 | locus YNL071W, strain lat1, stronger effect = lower value 0.463 | [9] 0.797 | [10] 0.847 | locus YNL209W, strain ssb2, stronger effect = lower value 0.783 | locus YNL233W, strain BNI4, stronger effect = lower value 0.823 | locus YNL307C, strain MCK1, stronger effect = lower value 0.437 | [11] 0.923 | locus YNR052C, strain pop2, stronger effect = lower value 0.846 | locus YOL147C, strain pex11, stronger effect = lower value 0.867 | locus YOR061W, strain CKA2, stronger effect = lower value 0.831 | locus YOR069W, strain VPS5, stronger effect = lower value 0.847 | locus YOR106W, strain vam3, stronger effect = lower value 0.697 | locus YOR144C, strain elg1, stronger effect = lower value 0.888 | locus YOR184W, strain ser1, stronger effect = lower value 0.632 | locus YOR270C, strain vph1, stronger effect = lower value 0.517 | locus YPL051W, strain arl3, stronger effect = lower value 0.664 | [12] 0.734 | locus YPR163C, strain tif3, stronger effect = lower value 0.524 | strain wtn01, stronger effect = lower value 0.817
0.263 (active) and 0.923 (inactive): locus YJL095W, strain BCK1, stronger effect = lower value
inactive: locus YAL021C, strain ccr4, stronger effect = lower value 0.996 | locus YBR021W, strain FUR4, stronger effect = lower value 1.03 | locus YBR171W, strain sec66, stronger effect = lower value 1 | locus YBR279W, strain paf1, stronger effect = lower value 0.933 | locus YCL016C, strain dcc1, stronger effect = lower value 0.92 | locus YCL069W, strain vba3, stronger effect = lower value 0.941 | locus YCR088W, strain abp1, stronger effect = lower value 0.988 | locus YDL005C, strain med2, stronger effect = lower value 1.03 | locus YDL040C, strain nat1, stronger effect = lower value 0.999 | locus YDL185W, strain tfp1, stronger effect = lower value 0.964 | locus YDR001C, strain nth1, stronger effect = lower value 0.999 | locus YDR069C, strain doa4, stronger effect = lower value 0.923 | locus YDR195W, strain ref2 1.12 | locus YDR334W, strain swr1, stronger effect = lower value 0.991 | locus YEL037C, strain rad23, stronger effect = lower value 0.987 | locus YEL061C, strain CIN8 (second series), stronger effect = lower value 0.963 | locus YER016W, strain bim1, stronger effect = lower value 0.957 | locus YER110C, stronger effect = lower value 0.953 | locus YFR010W, strain ubp6, stronger effect = lower value 0.919 | locus YGL078C, strain dbp3, stronger effect = lower value 0.998 | locus YGL167C, strain pmr1, stronger effect = lower value 0.996 | locus YGL227W, strain vid30, stronger effect = lower value 1.04 | locus YGL240W, strain doc1, stronger effect = lower value 0.989 | locus YGR252W, strain gcn5, stronger effect = lower value 0.902 | locus YHR013C, strain ard1, stronger effect = lower value 0.96 | locus YHR079C, strain IRE1 (second series), stronger effect = lower value 0.979 | locus YHR079C, strain IRE1, stronger effect = lower value 0.94 | locus YHR094C, strain hxt1, stronger effect = lower value 0.973 | locus YHR200W, strain rpn10, stronger effect = lower value 0.952 | locus YIL073C, strain SPO22, stronger effect = lower value 0.873 | locus YIL125W, strain kgd1, stronger effect = lower value 0.961 | locus YIR030C, strain dcg1, stronger effect = lower value 0.942 | locus YJL092W, strain hpr5, stronger effect = lower value 0.949 | locus YJL115W, strain asf1, stronger effect = lower value 1.04 | locus YJL129C, strain trk1, stronger effect = lower value 0.973 | locus YJL134W, strain LCB3, stronger effect = lower value 0.929 | locus YJL154C, strain vps35, stronger effect = lower value 1.01 | locus YJL168C, strain set2, stronger effect = lower value 0.971 | locus YJR066W, strain TOR1, stronger effect = lower value 0.909 | locus YKL009W, strain mrt4, stronger effect = lower value 1.11 | locus YKL068W, stronger effect = lower value 0.981 | locus YKL085W, strain MDH1 (second series), stronger effect = lower value 0.968 | locus YKL085W, strain MDH1, stronger effect = lower value 0.968 | locus YKR026C, strain gcn3, stronger effect = lower value 1 | locus YKR091W, strain srl3, stronger effect = lower value 0.998 | locus YLL001W, strain dnm1, stronger effect = lower value 0.932 | locus YLL026W, stronger effect = lower value 0.985 | locus YLL041C, strain sdh2, stronger effect = lower value 0.992 | locus YLR102C, strain apc9, stronger effect = lower value 0.988 | locus YLR113W, strain HOG1, stronger effect = lower value 0.882 | locus YLR258W, strain gsy2, stronger effect = lower value 0.924 | locus YLR357W, strain rsc2, stronger effect = lower value 1.01 | locus YLR370C, strain arc18, stronger effect = lower value 0.988 | locus YLR384C, strain iki3, stronger effect = lower value 1.02 | locus YML120C, strain ndi1, stronger effect = lower value 0.964 | locus YML124C, strain tub3, stronger effect = lower value 0.948 | locus YMR078C, strain ctf18, stronger effect = lower value 0.973 | locus YMR129W, stronger effect = lower value 0.935 | [8] 0.936 | locus YNL067W, strain RPL9B, stronger effect = lower value 0.917 | locus YNL183C, strain NPR1, stronger effect = lower value 0.895 | locus YNL248C, strain rpa49, stronger effect = lower value 0.935 | locus YNL250W, strain rad50, stronger effect = lower value 0.956 | locus YNL271C, strain bni1, stronger effect = lower value 0.947 | locus YNL298W, strain CLA4, stronger effect = lower value 0.963 | locus YNL322C, strain KRE1 (second series), stronger effect = lower value 1.04 | locus YNR049C, strain mso1, stronger effect = lower value 0.986 | locus YOL012C, strain htz1 0.267 | locus YOR001W, strain rrp6, stronger effect = lower value 0.901 | locus YOR070C, strain gyp1, stronger effect = lower value 0.931 | locus YOR080W, strain dia2, stronger effect = lower value 1.03 | locus YOR083W, strain WHI5, stronger effect = lower value 0.909 | locus YOR136W, strain idh2, stronger effect = lower value 0.94 | locus YOR231W, strain MKK1, stronger effect = lower value 0.942 | locus YOR265W, strain rbl2, stronger effect = lower value 0.945 | locus YOR290C, strain snf2, stronger effect = lower value 0.944 | locus YOR316C, strain cot1, stronger effect = lower value 0.979 | locus YPL078C, strain atp4, stronger effect = lower value 0.897 | locus YPL106C, strain sse1, stronger effect = lower value 0.993 | locus YPL240C, strain hsp82, stronger effect = lower value 0.955 | locus YPL256C, strain CLN2, stronger effect = lower value 0.893 | locus YPR119W, strain clb2, stronger effect = lower value 0.956 | locus YPR141C, strain kar3, stronger effect = lower value 0.962 | locus YPR167C, strain met16, stronger effect = lower value 0.939
0.501 (active) and 0.921 (inactive): [5]
